Assay results taken from PubChem BioAssay (NCI).
This is part of a sample that, as a whole, favours compounds with a hit. Of some 83,000 tested, about 20% had one in any assay.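 Each cell line was grown in a 96-well plate and treated with one concentration of compound for 48 hours. Values below 10 were considered active.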 A number with no mark means an inactive call. Active and inactive are the calls of the source.

Columns and labels:
Assay in all cases: NCI-60 one-dose screen, 48 h (100 = growth as untreated, 0 = no growth, -100 = all killed)
Conditions in all cases: 10 µM unless noted
SK-MEL-2 melanoma = tested on: SK-MEL-2 melanoma
EKVX NSCLC = tested on: EKVX NSCLC
SN12C renal = tested on: SN12C renal
UO-31 renal = tested on: UO-31 renal
TK-10 renal = tested on: TK-10 renal
ACHN renal = tested on: ACHN renal
CAKI-1 renal = tested on: CAKI-1 renal
A498 renal = tested on: A498 renal
CCRF-CEM leukemia = tested on: CCRF-CEM leukemia
MOLT-4 leukemia = tested on: MOLT-4 leukemia
SR leukemia = tested on: SR leukemia
RPMI-8226 leukemia = tested on: RPMI-8226 leukemia
OVCAR-8 ovarian = tested on: OVCAR-8 ovarian
OVCAR-5 ovarian = tested on: OVCAR-5 ovarian
OVCAR-4 ovarian = tested on: OVCAR-4 ovarian
SK-OV-3 ovarian = tested on: SK-OV-3 ovarian
IGROV1 ovarian = tested on: IGROV1 ovarian
OVCAR-3 ovarian = tested on: OVCAR-3 ovarian
HS 578T breast = tested on: HS 578T breast
NCI/ADR-RES ovarian = tested on: NCI/ADR-RES ovarian

Structure (SMILES) | growth (SK-MEL-2 melanoma) | growth (EKVX NSCLC) | growth (SN12C renal) | growth (UO-31 renal) | growth (TK-10 renal) | growth (ACHN renal) | growth (CAKI-1 renal) | growth (A498 renal) | growth (CCRF-CEM leukemia) | growth (MOLT-4 leukemia) | growth (SR leukemia) | growth (RPMI-8226 leukemia) | growth (OVCAR-8 ovarian) | growth (OVCAR-5 ovarian) | growth (OVCAR-4 ovarian) | growth (SK-OV-3 ovarian) | growth (IGROV1 ovarian) | growth (OVCAR-3 ovarian) | growth (HS 578T breast) | growth (NCI/ADR-RES ovarian)
Cn1cc(-c2nc(N)nnc2-c2c[nH]c3ccc(F)cc23)c2cc(Br)cnc21 | -27.7% (active) | 26.2% | 10.4% | 6.23% (active) | 26.2% | 12.2% | -10.9% (active) | -31.2% (active) | 5.12% (active) | -0.149% (active) | 3.88% (active) | -6.78% (active) | 0.188% (active) | 14.9% | 29.8% | 19.8% | 15.8% | -33.2% (active) | 35.8% | 0.236% (active)
CCOC(=O)C1=C(N)N(c2ccccc2)C2=C(C(=O)CC(C)(C)C2)C1c1ccccc1Cl (stereo not given) | 57.7% | 74.6% | 75% | 55.3% | 100% | 69.2% | 46.7% | 99.4% | 48.4% | 25.8% | 32.5% | 22.5% | 83.6% | 86.8% | 74.6% | 90.1% | 92% | 62.7% | 93.4% | 74%
C#CCOc1ccc(/C=N/Nc2nc(-c3ccc(F)cc3)cs2)cc1OC | 60.8% | 62.5% | 68.9% | 48.4% | 156% | 64.5% | 56.2% | 80.7% | 26.3% | 12.1% | 25.5% | 35.5% | 63.8% | 84.9% | 65.6% | 88% | 72.6% | 71.2% | 81.2% | 32.2%
COC(=O)/C=C/c1cccc2c1C(=O)NC(C)(c1cc3ccccc3oc1=O)N2 (stereo not given) | -2.01% (active) | 78.2% | 73.8% | 31.3% | 49% | 30.8% | 20.7% | 49.7% | 83.7% | 63% | 58.7% | 82.6% | 66.9% | 77.6% | 70% | 41.7% | 32% | 74.1% | 72% | 80.1%
Cc1ccc(-c2nc(C#N)c(S(=O)(=O)N3CCN(S(=O)(=O)c4ccccc4)CC3)o2)cc1 | 48% | 63.1% | 3.58% (active) | -67.7% (active) | 81.2% | -36.9% (active) | 47% | 123% | -33.6% (active) | -20.5% (active) | -48.1% (active) | -24.5% (active) | 1.2% (active) | 19.5% | -1.2% (active) | 115% | -63.6% (active) | 1.2% (active) | 65.5% | 4.76% (active)
Cc1ccc(NC(=O)CN2CCN(c3ncnc4c3cnn4-c3ccccc3)CC2)cc1 | 87.8% | 81% | 74.6% | 63% | 152% | -32.7% (active) | 77.8% | 104% | 78.4% | 68.1% | 52.6% | 75.8% | 71.4% | 98% | 82.9% | 112% | 81.3% | 103% | 77.7% | 79.5%
CN1C(=O)/C(=C/c2ccc(C(=O)Nc3ncc(Cc4ccc(Cl)cc4Cl)s3)cc2)SC1=S | 19.7% | 63% | 36.1% | 40.4% | 71.4% | 31.3% | 30.1% | 87.6% | 40.2% | 31.1% | 28.8% | 36.3% | 39.3% | 46.3% | 53.6% | 53.3% | 47.2% | 12.9% | 44.3% | -11.8% (active)
Cc1cccc(-c2nc(Nc3ccc(C)c(S(N)(=O)=O)c3)c3ccccc3n2)c1 | 52.2% | 22.7% | 29.8% | 25.2% | 60.1% | 15.3% | 24% | 52.8% | 17.7% | 16.8% | 9.02% (active) | 12.9% | 32.8% | 47.6% | 44.7% | 103% | 42.9% | 39.3% | 53.4% | 18.7%
COc1ccc(/C=C/c2nc3ccccc3c(=O)n2CC(=O)Nc2ccc(Cl)cc2)cc1 | 99.9% | 89.3% | 55.3% | 79.5% | 116% | 50.7% | 43.1% | 118% | 108% | 82.2% | 70.8% | 84% | 27% | 92.7% | 17.2% | 78.7% | 96.5% | 50% | 23.3% | 56.1%
O=C(O)Cn1c(O)c(/C=C2/C=c3cc4c(cc3=NC2=O)OCCO4)sc1=S | 117% | 101% | 97.5% | 89.9% | 110% | 119% | 99.3% | 118% | 97.3% | 105% | 89.2% | 98.2% | 110% | 112% | 109% | 129% | 114% | 110% | 107% | 103%
Cc1ccc(C(=O)C(c2c[nH]c3ccccc23)c2c[nH]c3ccccc23)cc1 | 72.4% | 56.5% | -12.8% (active) | 26.4% | 111% | 17.9% | 18.7% | 108% | 5.91% (active) | 5.7% (active) | -6.82% (active) | -2.33% (active) | 44.2% | 46.7% | 43.7% | 94% | 35.8% | 29.2% | 83.2% | 24.8%
Cn1cc(-c2nnc(N)nc2-c2c[nH]c3ccc(Br)cc23)c2cc(Br)cnc21 | 35.4% | 64.3% | 63% | 42.4% | 37.7% | 61.3% | 33% | 39.4% | 28% | 11.7% | 23.8% | 41.6% | 59.4% | 73.8% | 45.6% | 89.2% | 46.4% | 55.8% | 59.2% | 64.5%
Cc1cccc(Nc2nc3ccccc3nc2/C=C/c2ccc(F)cc2)c1 | 98.3% | 83.7% | 90.9% | 67.9% | 151% | 89.9% | 79.9% | 112% | 97.1% | 80.9% | 87.2% | 91.8% | 85.1% | 101% | 88.9% | 105% | 75.3% | 108% | 83.8% | 91.1%
CCCSc1nc(Nc2ccc(S(N)(=O)=O)cc2)c(C#N)c(-c2cc(OC)c(OC)c(OC)c2)n1 | 43% | 36.6% | 20.4% | 2.53% (active) | 50.4% | 11.8% | 25.6% | 80.8% | 8.03% (active) | -35.8% (active) | 6.66% (active) | 3.5% (active) | 10.2% | 58.5% | 27.5% | 64.9% | 34.9% | 24.6% | 30.7% | 15.1%
C=CC(=O)Nc1ccc(C)c(Oc2ccc(Cl)cc2)c1 | 41.8% | 62.6% | 45.3% | 24.4% | 74% | 65.4% | 61.7% | 58.5% | 57.9% | 45.3% | 24.3% | 23.8% | 38.5% | 64.8% | 56.2% | 77.4% | 46.4% | 36.6% | 51.8% | 37.3%
COc1cc2oc(-c3cccc(NC(=O)[C@H](Cc4ccccc4)NC(=O)OC(C)(C)C)c3)cc(=O)c2c(OC)c1OC | 20.9% | 55.9% | 32% | 18.2% | 45.2% | 18.1% | 31.7% | 77.9% | 32% | 9.42% (active) | 22.5% | 22.7% | 26.7% | 80.8% | 41.4% | 78.7% | 32.7% | 36.3% | 16.4% | 29.6%
